SmPrx2 inh: blocks S. mansoni peroxiredoxin 2 enzymatic activity; S. mansoni Prx2 activity coupled to TGR/GSH (TGR is thioredoxin glutathione reductase), NADPH fluorescence loss, qHTS; Potency, µM; actives 0.07% (n = 65,000)
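Purified S. mansoni TGR and Prx2 in pH 7.4 phosphate buffer with EDTA and Tween-20 were preincubated with compounds for 15 min. Further NADPH/GSH was added, then a 2.5 mM H2O2 aliquot initiated turnover, followed kinetically by NADPH fluorescence.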
AmpC inh no det: AmpC beta-lactamase inhibition, detergent-free assay; Potency, µM (highest dose often 28.7 µM); actives 1.8% (n = 71,000); P00811; AmpC nitrocefin hydrolysis, absorbance 480 nm, no detergent
Target sequence (P00811 whole entry, looked up): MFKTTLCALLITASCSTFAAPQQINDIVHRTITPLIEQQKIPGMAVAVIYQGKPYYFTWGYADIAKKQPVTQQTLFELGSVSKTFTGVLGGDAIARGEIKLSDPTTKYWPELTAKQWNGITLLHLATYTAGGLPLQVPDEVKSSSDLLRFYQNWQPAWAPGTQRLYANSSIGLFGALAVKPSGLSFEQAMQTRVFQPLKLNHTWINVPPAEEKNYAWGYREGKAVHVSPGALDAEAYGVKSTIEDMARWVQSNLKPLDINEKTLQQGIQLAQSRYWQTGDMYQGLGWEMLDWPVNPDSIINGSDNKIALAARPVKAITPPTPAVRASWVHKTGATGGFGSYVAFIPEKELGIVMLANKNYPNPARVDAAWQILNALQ
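AmpC in 20 mM phosphate buffer pH 7.0 was preincubated 15 min at room temperature with compounds. Nitrocefin (800 uM stock) was then added and hydrolysis followed at 480 nm every 20 s for 4 min.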
LT uptake inh: inhibitors of anthrax lethal toxin internalization; Cells, anthrax lethal toxin internalization, FRET ratio (460/530); Potency, µM (series often up to 40 µM), hits mostly inhibitors; actives 0.67% (n = 70,000); further: nearly all actives have a fitted effect of over 50% in size
AmpC det inh: blocks E. coli AmpC beta-lactamase in presence of detergent; Potency, µM (series often up to 28.7 µM); P00811; AID 584; actives 0.09% (n = 71,000); purified AmpC, nitrocefin hydrolysis with detergent; active means well fitted curve in the direction sought with a large enough effect; inconclusive means small, poorly fitted or top-dose-only effect
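E. coli AmpC (5.3 nM) in 20 mM phosphate pH 7.0 with 0.01% Triton X-100, preincubated 15 min RT with compound; nitrocefin (2 uL of 800 uM stock) hydrolysis followed by 480 nm absorbance every 20 s over 4 min.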
A number is an active result; n = inactive; u = inconclusive; x = not tested or not shown; [ ] = another dose, or the depositor's remark. This is a sample that favours compounds with a hit; in the whole collection about 2.6% have one here. Unless noted, the call rests on the fitted dose curve.

SMILES	SmPrx2 inh	AmpC inh no det	LT uptake inh	AmpC det inh
COc1cccc(-c2csc3nnc(SCC(=O)c4ccc(NC(C)=O)cc4)n23)c1	n	n	n	n
Cc1c(-c2nc(N)nc(Nc3ccccc3)n2)oc2ccccc12	n	n	13µM	n
O=C(CN1CCC(n2nnc3cc(F)ccc32)CC1)NC1CC1	n	n	n	n
COc1ccc(-c2nc(CS(=O)CC(=O)NCc3cccnc3)c(C)o2)cc1 (centres undefined)	n	3.2µM[single pt active]	n	n
Oc1ccc(CNc2ccc(F)cc2)c2cccnc12	u	10µM	n	n
N#Cc1c(N)nc2c(c1-c1ccc3c(c1)OCO3)CCCCCC2	n	n	n	n
Oc1cccc2ccc(SSc3ccc4cccc(O)c4n3)nc12	n	n[5.75 µM]	n[8 µM]	n[5.75 µM]
CS(=O)(=O)N(Cc1ccco1)CC(O)Cn1c2ccccc2c2ccccc21 (centres undefined)	n	n	10µM	n
Oc1ccc(CN2CCN(Cc3ccccc3)CC2)c2cccnc12	n	n	u	n
c1ccc(CCNc2ccc3nncn3n2)cc1	n	3.2µM[single pt active]	n	n
Cc1ccc2c(c1)NC(=O)C(CC(=O)NCCN(C)C)O2 (centres undefined)	n	3.2µM[single pt active]	n	n
COc1ccc(OC)c(NC(=O)c2nnn(Cc3ccccc3C)c2N)c1	n	n	n	n
CCOC(=O)CSCc1nc(-c2ccc(Cl)cc2)oc1C	n	4µM[single pt active]	u	n
COc1ccccc1NC(=O)Cn1c(=O)n2nc(C)nc2c2ccccc21	n	n	n	n
CCCCN(C)C(=O)c1ccc(CS(=O)(=O)c2ccccc2C)o1	n	4µM[single pt active]	n	n
COc1ccc(C)cc1NC(=O)c1nnn(Cc2cc(C)ccc2C)c1N	x	4µM[single pt active]	n	n
CCSC1(SCC)N=C(N)C2(C#N)C(c3ccc(OC)c(OC)c3OC)C12C#N (centres undefined)	n	n	10µM	n
COc1cccc(CNC(=O)c2nnn(CC(=O)Nc3ccc(C)c(C)c3)c2N)c1	n	n	n	n
CCC/C=C(\CCC)C(NS(=O)(=O)c1ccc(C(F)(F)F)cc1)c1ccc(C(=O)OC)cc1 (centres undefined)	n	13µM	n	n
N#CCCn1c(=O)c(CCc2ccccc2)nc2cnc(Oc3cccc(Cl)c3)nc21	n	n	u	n
CCC/C=C(\CCC)C(NS(=O)(=O)c1ccccc1)c1ccc(C(F)(F)F)cc1 (centres undefined)	n	13µM[single pt active]	u	n
O=C(CSc1nnc(COc2ccc(Cl)cc2)o1)N1CCN(c2ccccc2)CC1	n	n	u	n
COC(=O)c1ccc2c(c1)N(Cc1cc(C)ccc1C)C(=O)c1ccccc1S2=O (centres undefined)	n	4µM[single pt active]	n	n
CCOc1ccc2nc(NC(=O)CN3CCC(n4nnc5cc(F)ccc54)CC3)sc2c1	n	n	13µM	n
COc1ccc(-c2cnn(-c3ccccc3)c2N)cc1OC	x	n	n	n
SMILES	SmPrx2 inh	AmpC inh no det	LT uptake inh	AmpC det inh
O=C(Nc1cc[c]([Sb](=[O])([OH])[OH])cc1)c1ccccc1	n	3.2µM[single pt active]	n[8 µM]	n[5.75 µM]
O=C(CSc1nc(-c2ccccc2)cs1)Nc1nccs1	n	10µM	n	n
COC(=O)c1ccc(C(NC(=O)OCc2ccccc2)/C(F)=C/[C@@H](C)C(=O)NCCN2CCOCC2)cc1 (some centres undefined)	x	n	n	n
NC(=NCCC[C@@H](N)C(=O)O)N[N+](=O)[O-]	n	n	n	n
CC[n+]1cc(-c2ccccc2)nc(N2CCOCC2)n1	n	16µM[single pt active]	n	n
C[C@H]1COC(=O)[C@H]2CCCN2C(=O)[C@@H](C)COC(=O)[C@H]2CCCN2C1=O	x	x	n[8 µM]	x
Cc1ccc(CCNC(=O)CC2Oc3ccc(C)cc3NC2=O)cc1 (centres undefined)	n	4µM[single pt active]	n	n
Oc1ccc(CNc2ccccc2)c2cccnc12	15	13µM[single pt active]	n	n
CSCC[C@@H](C(=O)Nc1ccc2c(c1)OCCO2)N1Cc2ccccc2C1=O	n	4µM[single pt active]	n	n
C[C@@H]1C=C[C@](Cc2ccccc2)(C(=O)NCCN2CCOCC2)N1C(=O)c1ccccc1	x	n	n	n
CCC(C)[C@@H](C(=O)Nc1ccc(OC)c(OC)c1)N1Cc2ccccc2C1=O (some centres undefined)	n	4µM[single pt active]	n	n
O=C(O)C[C@@H](C(=O)O)C1c2ccccc2-c2ccccc21	n	n[5.75 µM]	n[8 µM]	n[5.75 µM]
Cn1c(=O)oc2cc(S(=O)(=O)Nc3ccc4c(c3)OCCO4)ccc21	n	n	n	n
CCCNC(=O)CS(=O)Cc1nc(-c2cccc(OC)c2)oc1C (centres undefined)	n	4µM[single pt active]	n	n
N#Cc1c(N)oc(-c2ccc3c(c2)OCO3)c1-c1ccc2c(c1)OCO2	n	10µM	n	n
O=C(Nc1nnc(C2CC2)s1)c1cccc(S(=O)(=O)N2CCc3ccccc32)c1	n	10µM	n	n
Cc1nc2ccccc2c2oc(C(=O)Nc3ccc4c(c3)OCCO4)cc12	n	n	0.79µM	n
COc1ccc(Cl)cc1NC(=O)Cn1c(=O)n2nc(C)nc2c2ccccc21	n	4µM[single pt active]	n	n
O=C1c2ccccc2C(Nc2ccc(S(=O)(=O)N3CCCCC3)cc2)N1c1ccccn1 (centres undefined)	n	3.2µM[single pt active]	u	n
CCCc1cc(C(=O)Nc2sc(C)c(CC)c2C#N)no1	n	4µM[single pt active]	13µM	n
S=P(C1CCCCC1)(C1CCCCC1)[C@H](c1cccnc1)N1CCCC1	n	n[5.75 µM]	n[8 µM]	n[5.75 µM]
CCC/C=C(\CCC)C(NC(=O)c1ccc(C(F)(F)F)cc1)c1ccccc1 (centres undefined)	n	20µM[single pt active]	n	n
COc1cccc(-c2cc(N)nn2C(=O)Nc2ccc(Cl)cc2)c1	n	4µM[single pt active]	u	n
COC(=O)C/C=C\[C@@H](C)[C@@H](/C=N\OC[C@@H](O)COCc1ccco1)OC	x	x	n[8 µM]	x
O=C1c2ccccc2C(Nc2ccc(S(=O)(=O)N3CCOCC3)cc2)N1c1cccnc1 (centres undefined)	n	4µM[single pt active]	u	n
SMILES	SmPrx2 inh	AmpC inh no det	LT uptake inh	AmpC det inh
O=c1cc(-c2ccc(Cl)cc2)[nH][nH]1	n	n	n	n
O=C(CSc1nnc(-c2ccc(Cl)cc2)o1)N1CCN(c2ccccc2)CC1	n	10µM[single pt active]	n	n
Cc1ccc2c(c1)NC(=O)C(CC(=O)NCCCN1CCCCC1)O2 (centres undefined)	n	n	n	n
COc1cccc(Cn2nnc(C(=O)Nc3cc(C)ccc3OC)c2N)c1	n	4µM[single pt active]	n	n
CS(=O)(=O)N1CCC2(CCCN(Cc3ccccc3)C2)CC1	n	n	u	n
CCN1CCN(Cc2ccc(NC(=O)Nc3ccccc3Cl)cc2)CC1	n	4µM[single pt active]	n	n
O=C1c2ccccc2C(Nc2ccc(F)c(Cl)c2)N1c1ccccn1 (centres undefined)	n	4µM[single pt active]	n	n
OC(CNCc1ccco1)Cn1c2ccccc2c2ccccc21 (centres undefined)	n	n	n	n
COc1cccc(-c2nc(CS(=O)CC(=O)NCc3ccccc3)c(C)o2)c1 (centres undefined)	n	4µM[single pt active]	n	n

Bioassay records as filed in PubChem BioAssay.
